Data published in PubChem BioAssay (Tox21).
Results filed as inconclusive are left out. Activity calls are given as the source filed them. Unless noted, calls follow the shape of the dose curve; as a rule, active = well fitted curve in the direction sought with a large enough effect in the repeat runs; inconclusive = weak or mixed curves; inactive = no such curve, though single readings can be large; an effect the other way counts as inactive or inconclusive.

What was measured:
[1] = qHTS assay to identify small molecule antagonists of the thyroid receptor (TR) signaling pathway (AID 743065); also: series mostly up to about 70 µM; nearly all actives have a fitted effect of over 55% in size
Summary of the method: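 Antagonism measured as loss of luciferase signal in GH3 cells stably carrying a TRE-luciferase reporter, co-treated with compound and T3 (1 nM final) for 23.5 h at 37 C. Viability was read in the same well by CellTiter-Fluor.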

[2] = test system: thyroid hormone receptor (rat, GH3 cells); test: qHTS assay to identify small molecule agonists of the thyroid receptor (TR) signaling pathway (AID 743066; calls by dose curve)
[3] = biological target: Estrogen receptor (Homo sapiens) (UniProt P03372); test: qHTS assay to identify small molecule antagonists of the estrogen receptor alpha (ER-alpha) signaling pathway (AID 743069; active = well fitted curve in the direction sought with a large enough effect in the signal ratio in the repeat runs, not every such curve was filed as active; the % refers to the signal ratio)
Chain of Estrogen receptor (Homo sapiens) (P03372 whole entry, looked up): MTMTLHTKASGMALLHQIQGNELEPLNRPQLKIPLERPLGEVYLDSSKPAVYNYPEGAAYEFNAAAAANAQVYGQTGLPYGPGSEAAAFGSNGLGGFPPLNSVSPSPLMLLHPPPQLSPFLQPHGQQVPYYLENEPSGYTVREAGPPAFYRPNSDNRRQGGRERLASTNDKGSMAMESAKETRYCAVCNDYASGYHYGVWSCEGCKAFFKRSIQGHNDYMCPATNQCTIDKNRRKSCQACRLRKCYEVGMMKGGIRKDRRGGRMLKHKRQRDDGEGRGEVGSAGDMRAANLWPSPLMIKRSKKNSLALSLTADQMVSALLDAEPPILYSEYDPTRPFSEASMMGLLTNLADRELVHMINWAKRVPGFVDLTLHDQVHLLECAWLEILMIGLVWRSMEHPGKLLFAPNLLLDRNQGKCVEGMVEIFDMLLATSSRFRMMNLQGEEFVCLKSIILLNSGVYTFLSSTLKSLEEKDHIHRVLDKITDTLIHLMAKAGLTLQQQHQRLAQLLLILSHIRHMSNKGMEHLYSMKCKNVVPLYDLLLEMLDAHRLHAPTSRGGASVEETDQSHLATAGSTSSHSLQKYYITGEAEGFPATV
Summary of the method: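 Compound effects are measured against 17beta-estradiol stimulation in HEK293 cells with a UAS-controlled beta-lactamase reporter for ER-alpha. Exposure lasts 18 hr at 37C; LiveBLAzer B/G FRET substrate follows for 2 hr at room temperature.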

[4] = qHTS assay to identify small molecule antagonists of the estrogen receptor alpha (ER-alpha) signaling pathway - cell viability counter screen (AID 743074; calls by dose curve;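 also: HEK293 cells carrying ER-alpha-UAS-bla reporter stimulated with 17beta-estradiol; nearly all actives have a fitted effect of over 45% in size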)
[5] = biological target: Estrogen receptor (Homo sapiens) (UniProt P03372); test: qHTS assay to identify small molecule agonists of the estrogen receptor alpha (ER-alpha) signaling pathway (AID 743075; calls by dose curve)
[6] = biological target: Estrogen receptor (Homo sapiens) (UniProt P03372); test: qHTS assay to identify small molecule agonists of the estrogen receptor alpha (ER-alpha) signaling pathway using the BG1 cell line (AID 743079); also: nearly all actives have a fitted effect of over 20% in size
[7] = qHTS assay to identify small molecule antagonists of the estrogen receptor alpha (ER-alpha) signaling pathway using the BG1 cell line (AID 743080; calls by dose curve;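 also: BG1 cells stimulated with 17beta-estradiol alongside compound; series mostly up to about 70 µM; nearly all actives have a fitted effect of over 25% in size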)
Summary of the method: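 Luciferase inhibition measured with ONE-Glo after 30 min at RT in BG1Luc4E2 cells given test compounds and 17beta-estradiol for 21.5 h at 37 C; CellTiter-Fluor viability read in the same wells beforehand.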

[8] = qHTS assay to identify small molecule antagonists of the estrogen receptor alpha (ER-alpha) signaling pathway using the BG1 cell line - cell viability counter screen (AID 743081);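 also: compound given together with 17beta-estradiol as the ER stimulus; series mostly up to about 70 µM; nearly all actives have a fitted effect of over 45% in size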
Aromatase (Homo sapiens) = Aromatase (Homo sapiens) (UniProt P11511); test: qHTS assay to identify aromatase inhibitors (AID 743083); also: series mostly up to about 70 µM; nearly all actives have a fitted effect of over 55% in size
Chain of Aromatase (Homo sapiens) (P11511 whole entry, looked up): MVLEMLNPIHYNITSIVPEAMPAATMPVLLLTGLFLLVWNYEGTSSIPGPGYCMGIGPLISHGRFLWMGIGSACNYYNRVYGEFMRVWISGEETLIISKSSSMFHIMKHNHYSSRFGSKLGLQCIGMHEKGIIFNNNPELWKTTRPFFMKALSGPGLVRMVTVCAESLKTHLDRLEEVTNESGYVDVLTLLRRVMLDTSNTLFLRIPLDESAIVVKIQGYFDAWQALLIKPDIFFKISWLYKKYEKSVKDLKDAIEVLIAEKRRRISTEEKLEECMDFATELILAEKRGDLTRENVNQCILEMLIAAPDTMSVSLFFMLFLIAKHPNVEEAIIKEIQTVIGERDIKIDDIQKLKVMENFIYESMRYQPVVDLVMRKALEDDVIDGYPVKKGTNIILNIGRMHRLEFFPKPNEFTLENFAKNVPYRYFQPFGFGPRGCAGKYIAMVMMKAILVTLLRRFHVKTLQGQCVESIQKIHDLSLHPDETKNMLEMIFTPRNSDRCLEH

[9] = qHTS assay to identify aromatase inhibitors - cell viability counter screen (AID 743084);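 also: cells stimulated with testosterone during compound exposure; nearly all actives have a fitted effect of over 55% in size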
[10] = biological target: Aryl hydrocarbon receptor (Homo sapiens) (UniProt P35869); test: qHTS assay to identify small molecule that activate the aryl hydrocarbon receptor (AhR) signaling pathway (AID 743085);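 also: HG2L7.5c1 human HepG2 liver cells with stably integrated DRE-driven firefly reporter; series mostly up to about 70 µM; nearly all actives have a fitted effect of over 15% in size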
Chain of Aryl hydrocarbon receptor (Homo sapiens) (P35869 whole entry, looked up): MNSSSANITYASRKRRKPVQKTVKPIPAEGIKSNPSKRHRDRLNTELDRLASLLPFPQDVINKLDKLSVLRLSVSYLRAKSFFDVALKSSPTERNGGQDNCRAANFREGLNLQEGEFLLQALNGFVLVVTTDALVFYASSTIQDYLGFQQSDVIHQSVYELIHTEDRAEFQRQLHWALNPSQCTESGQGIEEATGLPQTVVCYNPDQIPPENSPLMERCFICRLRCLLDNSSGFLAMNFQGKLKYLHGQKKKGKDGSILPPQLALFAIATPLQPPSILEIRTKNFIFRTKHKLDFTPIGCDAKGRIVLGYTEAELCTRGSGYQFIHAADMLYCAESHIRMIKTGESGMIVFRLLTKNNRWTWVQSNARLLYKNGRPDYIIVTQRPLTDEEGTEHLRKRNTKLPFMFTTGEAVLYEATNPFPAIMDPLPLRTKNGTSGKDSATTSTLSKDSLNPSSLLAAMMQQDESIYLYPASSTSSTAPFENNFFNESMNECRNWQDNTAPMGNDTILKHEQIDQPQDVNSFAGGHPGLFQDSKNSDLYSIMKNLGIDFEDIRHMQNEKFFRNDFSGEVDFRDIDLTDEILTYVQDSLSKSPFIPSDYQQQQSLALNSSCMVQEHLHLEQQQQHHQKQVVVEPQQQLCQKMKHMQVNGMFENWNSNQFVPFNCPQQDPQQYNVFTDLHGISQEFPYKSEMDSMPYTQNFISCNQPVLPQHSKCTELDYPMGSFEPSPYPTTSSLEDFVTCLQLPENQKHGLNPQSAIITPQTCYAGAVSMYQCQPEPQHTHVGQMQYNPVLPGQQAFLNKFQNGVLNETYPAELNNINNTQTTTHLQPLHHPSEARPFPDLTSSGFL
Summary of the method: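 24 h compound exposure, 37C, HepG2-derived HG2L7.5c1 cells with DRE-responsive luciferase. Readouts: fluorescence viability, then luminescence at room temperature after 30 min.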

[11] = qHTS assay to identify small molecule that activate the aryl hydrocarbon receptor (AhR) signaling pathway - cell viability counter screen (AID 743086);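 also: HepG2 liver cells carrying the AhR DRE luciferase reporter; series mostly up to about 70 µM; nearly all actives have a fitted effect of over 45% in size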
Summary of the method: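 Cytotoxicity counter screen: CellTiter-Fluor signal (30 min, 37 C) in 4000 HepG2 cells/well carrying the DRE-luciferase reporter, following 24 h compound exposure at 37 C.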

[12] = biological target: Peroxisome proliferator-activated receptor gamma (Homo sapiens) (UniProt P37231); test: qHTS assay to identify small molecule agonists of the peroxisome proliferator-activated receptor gamma (PPARg) signaling pathway (AID 743094; active = well fitted activation curve with a large enough effect in the signal ratio in the repeat runs, not every such curve was filed as active; the % refers to the signal ratio)
Chain of Peroxisome proliferator-activated receptor gamma (Homo sapiens) (P37231 whole entry, looked up): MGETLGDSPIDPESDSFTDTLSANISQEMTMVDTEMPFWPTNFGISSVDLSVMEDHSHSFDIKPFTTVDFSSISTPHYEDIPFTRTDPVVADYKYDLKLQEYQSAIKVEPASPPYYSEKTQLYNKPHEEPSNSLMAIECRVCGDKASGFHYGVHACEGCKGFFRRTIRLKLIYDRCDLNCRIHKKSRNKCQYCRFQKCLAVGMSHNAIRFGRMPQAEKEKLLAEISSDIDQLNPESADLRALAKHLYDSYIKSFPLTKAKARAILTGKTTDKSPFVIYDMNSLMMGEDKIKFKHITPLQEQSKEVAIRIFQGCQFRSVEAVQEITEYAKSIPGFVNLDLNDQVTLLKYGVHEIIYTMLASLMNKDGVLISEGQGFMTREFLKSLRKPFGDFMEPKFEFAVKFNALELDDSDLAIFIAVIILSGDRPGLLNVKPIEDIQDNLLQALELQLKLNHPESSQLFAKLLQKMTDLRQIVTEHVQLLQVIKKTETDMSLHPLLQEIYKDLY
Summary of the method: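 Quantitative HTS agonist mode: stable HEK293H line with UAS-beta-lactamase reporter under PPARg control, 17 h compound exposure at 37C, fluorescence after 1 h FRET substrate loading at room temperature.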

[13] = biological target: Peroxisome proliferator-activated receptor gamma (Homo sapiens) (UniProt P37231); test: qHTS assay to identify small molecule antagonists of the peroxisome proliferator-activated receptor gamma (PPARg) signaling pathway (AID 743191; calls by dose curve; also: series mostly up to about 63 µM; nearly all actives have a fitted effect of over 30% in size)
Summary of the method: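 Beta-lactamase reporter under UAS control in HEK293H PPARg-bla cells; compound treatment 17 h at 37C. Read-out: fluorescence intensity after 1 h room-temperature incubation with LiveBLAzer B/G FRET substrate.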

[14] = qHTS assay to identify small molecule antagonists of the peroxisome proliferator-activated receptor gamma (PPARg) signaling pathway - cell viability counter screen (AID 743194); also: nearly all actives have a fitted effect of over 55% in size
Summary of the method: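 Viability was measured as CellTiter-Glo luminescence in GeneBLAzer PPARg UAS-bla HEK293H cells. These cells had been exposed 17 h at 37 C to compounds together with rosiglitazone at 50 nM final, with the beta-lactamase readout taken in the same wells.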

[15] = qHTS assay for small molecule agonists of the antioxidant response element (ARE) signaling pathway (AID 743202; active = well fitted activation curve with a large enough effect in the signal ratio in the repeat runs, not every such curve was filed as active; the % refers to the signal ratio)
Summary of the method: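 An ARE-responsive beta-lactamase gene stably integrated in HepG2 cells serves as reporter. After 5 h plating and 16 h compound incubation at 37 C, fluorescence of the B/G FRET substrate was measured.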

[16] = qHTS assay for small molecule agonists of the antioxidant response element (ARE) signaling pathway - cell viability counter screen (AID 743203; calls by dose curve; also: nearly all actives have a fitted effect of over 55% in size)
Summary of the method: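 Seeded at 2,000 cells/well, ARE-bla HepG2 cells were incubated 5 hrs before compound addition. After 16 hrs of treatment at 37C with 5% CO2, CellTiter-Glo reagent was added and luminescence read 30 min later.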

[17] = qHTS assay for small molecule activators of the heat shock response signaling pathway - cell viability counter screen (AID 743209); also: nearly all actives have a fitted effect of over 50% in size
Summary of the method: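 First, HSE-bla HeLa cells were seeded at 1500 cells/well and kept overnight at 37 C. Next, compounds were pinned in and incubated 5 h. After the FRET substrate step, CellTiter-Glo was added and luminescence read 30 min later.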

[18] = qHTS assay for small molecule activators of the heat shock response signaling pathway (AID 743210; active = well fitted activation curve with a large enough effect in the signal ratio in the repeat runs, with a control signal flat, not every such curve was filed as active; the % refers to the signal ratio;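 also: HeLa cells with beta-lactamase reporter driven by heat shock elements; series mostly up to about 63 µM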)
Summary of the method: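 In HSE-bla HeLa cells, 5 h compound incubation (37 C) precedes addition of LiveBLAzer B/G substrate; after 2.5 h at room temperature, fluorescence intensity indicates reporter induction.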

[19] = qHTS assay to identify small molecule antagonists of the thyroid receptor (TR) signaling pathway - cell viability counter screen (AID 743064); also: nearly all actives have a fitted effect of over 50% in size
Summary of the method: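 Compounds were tested on GH3.TRE-Luc cells in the presence of T3 at 1 nM final. Following 23.5 h at 37 °C, cell viability was quantified by CellTiter-Fluor.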

Measured: Potency

CCCCCCOC(=O)CC
inactive: [1] | [2] | [3] | [4] | [5] | [6] | [7] | [8] | Aromatase (Homo sapiens) | [9] | [10] | [11] | [12] | [13] | [14] | [15] | [16] | [17] | [18]

C=C(C)C(=O)OCCNC(C)(C)C
inactive: [19] | [4] | [8] | Aromatase (Homo sapiens) | [9] | [10] | [12] | [13] | [14] | [17] | [18]

C=C1CC/C=C(\C)CC[C@@H]2[C@@H]1CC2(C)C
inactive: [1] | [2] | [3] | [4] | [5] | [6] | [7] | [8] | Aromatase (Homo sapiens) | [9] | [10] | [11] | [12] | [13] | [14] | [15] | [16] | [17] | [18]

CC1=CCC(C(C)C)=CC1
inactive: [19] | [3] | [4] | [5] | [6] | [7] | [8] | Aromatase (Homo sapiens) | [9] | [10] | [11] | [12] | [14] | [15] | [16] | [17] | [18]

COCCOC(=O)C1=C(C)NC(C)=C(C(=O)OC(C)C)C1c1cccc([N+](=O)[O-])c1 (stereo not given)
inactive: [19] | [2] | [4] | [5] | [6] | [7] | [8] | Aromatase (Homo sapiens) | [9] | [11] | [12] | [13] | [14] | [16] | [17]

CCC(C)(CCC(C)C)C(=O)O (stereo not given)
inactive: [19] | [1] | [2] | [4] | [8] | [11] | [14] | [15] | [16] | [17]

ClCCCl
inactive: [1] | [2] | [3] | [4] | [5] | [6] | [7] | [8] | Aromatase (Homo sapiens) | [9] | [10] | [11] | [12] | [13] | [14] | [15] | [16] | [17] | [18]

O=C(NCC(O)CO)c1c(I)c(C(=O)NCC(O)CO)c(I)c(N(CCO)C(=O)CO)c1I (stereo not given)
inactive: [19] | [1] | [2] | [4] | [8] | [11] | [14] | [16] | [17] | [18]
